# Experimental data published in the supplement of paper PMC12282887.
# ± gives the standard deviation of the averaged measurements.
# Assays:
# Assay in all cases: promoter activity interaction Z-score (Lux/OD deviation from empty-vector control); higher = stronger promoter induction by the compound
# [1] = test system: E. coli BW25113 acrABp lux reporter
# Method in brief: (§1)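 At 37°C, E. coli BW25113 reporter cultures in 40 µl LB Lennox in 384-well plates were read for OD600 and luminescence every 30 min for 12 h. Windows were 0–8 h for wild type and 1–9 h for deletion strains, and wells under 10% of the median growth value were removed. The score is the Z-transformed residual of growth-normalised luminescence against a control fit.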
# [2] = test system: E. coli BW25113 micFp lux reporter
# Method in brief: as §1
# [3] = test system: E. coli BW25113 ompFp lux reporter
# Method in brief: as §1
# [4] = test system: E. coli BW25113 robp lux reporter
# Method in brief: as §1
# [5] = test system: E. coli BW25113 soxSp lux reporter
# Method in brief: as §1
# [6] = test system: E. coli BW25113 tolCp lux reporter
# Method in brief: as §1
# [7] = 21.6 µg/ml, genetic background: wild type
# [8] = 21.6 µg/ml, genetic background: ΔmarA
# [9] = 21.6 µg/ml, genetic background: Δrob
# [10] = 21.6 µg/ml, genetic background: ΔsoxS
# [11] = 43.2 µg/ml, genetic background: wild type
# [12] = 43.2 µg/ml, genetic background: ΔmarA
# [13] = 43.2 µg/ml, genetic background: Δrob
# [14] = 43.2 µg/ml, genetic background: ΔsoxS
# [15] = 86.4 µg/ml, genetic background: wild type
# [16] = 86.4 µg/ml, genetic background: ΔmarA
# [17] = 86.4 µg/ml, genetic background: Δrob
# [18] = 86.4 µg/ml, genetic background: ΔsoxS
# [19] = 172.7 µg/ml, genetic background: wild type
# [20] = 172.7 µg/ml, genetic background: ΔmarA
# [21] = 172.7 µg/ml, genetic background: Δrob
# [22] = 172.7 µg/ml, genetic background: ΔsoxS
smiles,measurement,setting,value
COc1ccc2[nH]c([S+]([O-])Cc3ncc(C)c(OC)c3C)nc2c1 (stereo unspecified) [Omeprazole],promoter activity interaction Z-score,[1]; [7],-0.337 ± 0.014
same,promoter activity interaction Z-score,[1]; [8],0.346 ± 0.48
same,promoter activity interaction Z-score,[1]; [9],-0.0504 ± 0.066
same,promoter activity interaction Z-score,[1]; [10],-0.13 ± 0.54
same,promoter activity interaction Z-score,[1]; [11],-0.353 ± 0.082
same,promoter activity interaction Z-score,[1]; [12],-0.358 ± 0.072
same,promoter activity interaction Z-score,[1]; [13],-0.105 ± 0.12
same,promoter activity interaction Z-score,[1]; [14],-0.0181 ± 0.095
same,promoter activity interaction Z-score,[1]; [15],-0.362 ± 0.37
same,promoter activity interaction Z-score,[1]; [16],-0.395 ± 0.11
same,promoter activity interaction Z-score,[1]; [17],-0.192 ± 0.19
same,promoter activity interaction Z-score,[1]; [18],-0.303 ± 0.19
same,promoter activity interaction Z-score,[1]; [19],-0.479 ± 0.43
same,promoter activity interaction Z-score,[1]; [20],-0.193 ± 0.65
same,promoter activity interaction Z-score,[1]; [21],-0.199 ± 0.17
same,promoter activity interaction Z-score,[1]; [22],-0.532 ± 0.35
same,promoter activity interaction Z-score,[2]; [7],-0.467 ± 0.1
same,promoter activity interaction Z-score,[2]; [8],-0.0778 ± 0.095
same,promoter activity interaction Z-score,[2]; [9],-0.00843 ± 0.2
same,promoter activity interaction Z-score,[2]; [10],-0.201 ± 0.026
same,promoter activity interaction Z-score,[2]; [11],-0.228 ± 0.15
same,promoter activity interaction Z-score,[2]; [12],-0.00184 ± 0.029
same,promoter activity interaction Z-score,[2]; [13],0.0425 ± 0.23
same,promoter activity interaction Z-score,[2]; [14],-0.0104 ± 0.033
same,promoter activity interaction Z-score,[2]; [15],-0.311 ± 0.11
same,promoter activity interaction Z-score,[2]; [16],0.141 ± 0.0042
same,promoter activity interaction Z-score,[2]; [17],0.11 ± 0.088
same,promoter activity interaction Z-score,[2]; [18],0.0651 ± 0.15
same,promoter activity interaction Z-score,[2]; [19],-0.637 ± 0.076
same,promoter activity interaction Z-score,[2]; [20],0.0179 ± 0.059
same,promoter activity interaction Z-score,[2]; [21],-0.0934 ± 0.045
same,promoter activity interaction Z-score,[2]; [22],-0.467 ± 0.12
same,promoter activity interaction Z-score,[3]; [7],-0.482 ± 0.29
same,promoter activity interaction Z-score,[3]; [8],-0.539 ± 0.12
same,promoter activity interaction Z-score,[3]; [9],-0.476 ± 0.1
same,promoter activity interaction Z-score,[3]; [10],-0.299 ± 0.19
same,promoter activity interaction Z-score,[3]; [11],-0.42 ± 0.17
same,promoter activity interaction Z-score,[3]; [12],-0.516 ± 0.55
same,promoter activity interaction Z-score,[3]; [13],-0.244 ± 0.2
same,promoter activity interaction Z-score,[3]; [14],-0.555 ± 0.25
same,promoter activity interaction Z-score,[3]; [15],-1.02 ± 0.014
same,promoter activity interaction Z-score,[3]; [16],-0.56 ± 0.35
same,promoter activity interaction Z-score,[3]; [17],-0.352 ± 0.17
same,promoter activity interaction Z-score,[3]; [18],-0.773 ± 0.19
same,promoter activity interaction Z-score,[3]; [19],-0.996 ± 0.11
same,promoter activity interaction Z-score,[3]; [20],-0.786 ± 0.12
same,promoter activity interaction Z-score,[3]; [21],-1.14 ± 0.44
same,promoter activity interaction Z-score,[3]; [22],-1.41 ± 0.14
same,promoter activity interaction Z-score,[4]; [7],-0.44 ± 0.32
same,promoter activity interaction Z-score,[4]; [8],-0.171 ± 0.43
same,promoter activity interaction Z-score,[4]; [9],-0.295 ± 0.01
same,promoter activity interaction Z-score,[4]; [10],0.394 ± 0.34
same,promoter activity interaction Z-score,[4]; [11],0.141 ± 0.33
same,promoter activity interaction Z-score,[4]; [12],0.325 ± 0.23
same,promoter activity interaction Z-score,[4]; [13],-0.173 ± 0.37
same,promoter activity interaction Z-score,[4]; [14],0.145 ± 0.46
same,promoter activity interaction Z-score,[4]; [15],-0.722 ± 0.046
same,promoter activity interaction Z-score,[4]; [16],0.298 ± 0.23
same,promoter activity interaction Z-score,[4]; [17],-0.445 ± 0.32
same,promoter activity interaction Z-score,[4]; [18],-0.519 ± 0.64
same,promoter activity interaction Z-score,[4]; [19],-0.656 ± 0.28
same,promoter activity interaction Z-score,[4]; [20],-0.167 ± 0.31
same,promoter activity interaction Z-score,[4]; [21],-0.507 ± 0.035
same,promoter activity interaction Z-score,[4]; [22],-0.379 ± 0.46
same,promoter activity interaction Z-score,[5]; [7],-0.231 ± 0.11
same,promoter activity interaction Z-score,[5]; [8],-0.202 ± 0.05
same,promoter activity interaction Z-score,[5]; [9],-0.257 ± 0.062
same,promoter activity interaction Z-score,[5]; [10],-0.178 ± 0.32
same,promoter activity interaction Z-score,[5]; [11],-0.256 ± 0.0098
same,promoter activity interaction Z-score,[5]; [12],-0.206 ± 0.022
same,promoter activity interaction Z-score,[5]; [13],-0.175 ± 0.12
same,promoter activity interaction Z-score,[5]; [14],-0.281 ± 0.054
same,promoter activity interaction Z-score,[5]; [15],-0.301 ± 0.081
same,promoter activity interaction Z-score,[5]; [16],-0.305 ± 0.1
same,promoter activity interaction Z-score,[5]; [17],-0.0539 ± 0.1
same,promoter activity interaction Z-score,[5]; [18],-0.344 ± 0.12
same,promoter activity interaction Z-score,[5]; [19],-0.333 ± 0.024
same,promoter activity interaction Z-score,[5]; [20],-0.374 ± 0.013
same,promoter activity interaction Z-score,[5]; [21],-0.226 ± 0.14
same,promoter activity interaction Z-score,[5]; [22],-0.806 ± 0.14
same,promoter activity interaction Z-score,[6]; [7],-0.0562 ± 0.63
same,promoter activity interaction Z-score,[6]; [8],-0.81 ± 0.13
same,promoter activity interaction Z-score,[6]; [9],-0.978 ± 0.82
same,promoter activity interaction Z-score,[6]; [10],-0.661 ± 0.85
same,promoter activity interaction Z-score,[6]; [11],0.122 ± 0.9
same,promoter activity interaction Z-score,[6]; [12],-0.409 ± 0.93
same,promoter activity interaction Z-score,[6]; [13],-0.642 ± 0.94
same,promoter activity interaction Z-score,[6]; [14],0.332 ± 0.16
same,promoter activity interaction Z-score,[6]; [15],-0.33 ± 0.54
same,promoter activity interaction Z-score,[6]; [16],0.11 ± 0.23
same,promoter activity interaction Z-score,[6]; [17],0.71 ± 0.025
same,promoter activity interaction Z-score,[6]; [18],0.0744 ± 0.91
same,promoter activity interaction Z-score,[6]; [19],0.169 ± 0.58
same,promoter activity interaction Z-score,[6]; [20],-0.0827 ± 1.5
same,promoter activity interaction Z-score,[6]; [21],0.0999 ± 0.066
same,promoter activity interaction Z-score,[6]; [22],-0.969 ± 0.63
